Our source for the outcome and AC50 values is PubChem BioAssay (EPA / NIEHS).

The structures appear in SMILES notation. Where “and” joins values, the source holds several entries; their conditions need not be identical. Identical values can stand only once. Records with an inconclusive call do not appear. Some compounds were tested as several samples or in several runs, with calls that do not always agree. Calls of active or inactive are those of the source. How the source made its calls: active means hit-call score of the fitted dose curve at least 0.9, where 1 is the maximum; inconclusive means response in the unintended direction; inactive means score below 0.9.

Assay [1] deals with D(1A) dopamine receptor (Homo sapiens) (UniProt P21728). Put plainly: NVS_GPCR_hDRD1: NovaScreen (NVS) G Protein-Coupled Receptor Assay for human Dopamine Receptor D1 (DRD1) (AID 2283269). In outline:
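Cell-free radioligand binding to human DRD1 from HEK293 membranes, read 1 h after dosing by filter-based scintillation counting. Loss of signal versus DMSO baseline marks displacement. Primary screen at 25 uM single concentration in duplicate; actives followed up in concentration series.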

For assay [2], the target named is human Adrenergic, Alpha 2c Receptor (Adra2C), ADRA2C (gene 152) (UniProt P18825). Put plainly: NVS_GPCR_hAdra2C: NovaScreen (NVS) G Protein-Coupled Receptor Assay for human Adrenergic, Alpha 2c Receptor (Adra2C) (AID 2283259). In outline:
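Screened first in duplicate at 25 uM, with actives then run as concentration series. Membranes from Sf9 cells were exposed for 1 h, and displacement of radioligand was counted after filtration, using DMSO as baseline.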

Assay [3] concerns the target human Purinergic Receptor P2Y, P2RY1 (gene 5028) (UniProt P47900). Put plainly: NVS_GPCR_hPY2: NovaScreen (NVS) G Protein-Coupled Receptor Assay for human Purinergic Receptor P2Y (AID 2283281). Summed up:
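Filtration scintillation readout of radioligand displacement on U937 extract, measured 1 h post-dosing. Single 25 uM duplicate screen, then singleton concentration series to 50 uM for chemicals passing threshold; DMSO as baseline.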

For assay [4], the target named is human Adenosine A2a Receptor (AdoRA2a), ADORA2A (gene 135) (UniProt P29274). As to the kind of experiment: NVS_GPCR_hAdoRA2a: NovaScreen (NVS) G Protein-Coupled Receptor Assay for human Adenosine A2a Receptor (AdoRA2a) (AID 2283256). In outline: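 HEK293-derived receptor preparation, radioligand displacement, 1.5 h, filtration + scintillation read. Loss of bound signal scored vs DMSO. Single-point 25 uM in duplicate first, then concentration-response for actives.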

Assay [5] deals with Muscarinic acetylcholine receptor M2 (Homo sapiens) (UniProt P08172). As to the kind of experiment: NVS_GPCR_hM2: NovaScreen (NVS) G Protein-Coupled Receptor Assay for human Muscarinic, M2 Receptor (AID 2283273). In outline: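 CHO-expressed human M2 receptor preparation, competitive displacement of a radioligand read by filter-based scintillation counting after 1 h. Single 25 uM duplicate screen, then concentration-response follow-up of actives; DMSO baseline.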

The target in assay [6] is human Neurokinin, NK2 Receptor, TACR2 (gene 6865) (UniProt P21452). As to the kind of experiment: NVS_GPCR_hNK2: NovaScreen (NVS) G Protein-Coupled Receptor Assay for human Neurokinin, NK2 Receptor (AID 2283278).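 Further: actives reduce bound radioligand signal relative to DMSO baseline.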 Summed up: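 CHO-derived membrane protein, radioligand displacement, filter scintillation read at 4 h post-dose. Single-point 25 uM in duplicate, then concentration series for actives; DMSO as negative control.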

Assay [7] addresses human Adrenergic, Beta 3 Receptor (Adrb3), ADRB3 (gene 155) (UniProt P13945). As to the kind of experiment: NVS_GPCR_hAdrb3: NovaScreen (NVS) G Protein-Coupled Receptor Assay for human Adrenergic, Beta 3 Receptor (Adrb3) (AID 2283262). Summed up: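 A cell-free filter binding assay read by scintillation counting, with displacement of a specific radioligand measured after 1 hour. The receptor source was SK-N-MC extracts (cells pretreated with isoproterenol and 8-bromo-cAMP). Compounds were first tested at 25 uM in duplicate and then in concentration series.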

Assay [8] has as its target human Adrenergic, Alpha 2A Receptor (Adra2A), ADRA2A (gene 150) (UniProt P08913). Put plainly: NVS_GPCR_hAdra2A: NovaScreen (NVS) G Protein-Coupled Receptor Assay for human Adrenergic, Alpha 2A Receptor (Adra2A) (AID 2283257). Summed up: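 Displacement of a specific radioligand from HT29 membrane protein was counted by filter scintillation after 1 h. Compounds were screened in duplicate at 25 uM, and actives were retested in concentration series. Fitting was positive-direction against DMSO.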

Assay [9] addresses human Adrenergic, Beta 1 Receptor (Adrb1), ADRB1 (gene 153) (UniProt P08588). Put plainly: NVS_GPCR_hAdrb1: NovaScreen (NVS) G Protein-Coupled Receptor Assay for human Adrenergic, Beta 1 Receptor (Adrb1) (AID 2283258). In outline: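 Membranes/protein extracted from human neuroepithelioma cells, radioligand competition binding read by filtration and scintillation 2 h post-dose. Single 25 uM duplicate screen, then concentration-response follow-up; DMSO as negative control.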

Assay [10] addresses Beta-2 adrenergic receptor (Homo sapiens) (UniProt P07550). As to the kind of experiment: NVS_GPCR_hAdrb2: NovaScreen (NVS) G Protein-Coupled Receptor Assay for human Adrenergic, Beta 2 Receptor (Adrb2) (AID 2283261). Summed up:
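Compounds screened in duplicate at 25 uM, then actives in concentration series. Human beta-2 receptor from CHO material, cell-free; radioligand displacement after 1 h measured by filtration and scintillation against DMSO baseline.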

In assay [11] the target is human Dopamine Receptor D2 (DRD2), DRD2 (gene 1813) (UniProt P14416). As to the kind of experiment: NVS_GPCR_hDRD2s: NovaScreen (NVS) G Protein-Coupled Receptor Assay for human Dopamine Receptor D2 (DRD2) (AID 2283266). Summed up: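 Test compound (25 uM, duplicate in the primary screen; concentration series at follow-up) competed with radioligand for human DRD2 in CHO-derived membrane protein. Filter-based scintillation counting was done 1.5 hours after dosing, with loss of signal analysed against DMSO.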

Assay [12] concerns the target human Leukotriene B4 Receptor 1 (LTB4-BLT1), LTB4R (gene 1241) (UniProt Q15722). Put plainly: NVS_GPCR_hLTB4_BLT1: NovaScreen (NVS) G Protein-Coupled Receptor Assay for human Leukotriene B4 Receptor 1 (LTB4-BLT1) (AID 2283271). In outline: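 Cell-free human neutrophil receptor preparation, 1 h exposure, radioligand binding read by filter scintillation counting. Single 25 uM duplicate screen, then concentration series topping at 50 uM; binding loss scored against DMSO baseline.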

The target of assay [13] is human Muscarinic, M4 Receptor, CHRM4 (gene 1132) (UniProt P08173). As to the kind of experiment: NVS_GPCR_hM4: NovaScreen (NVS) G Protein-Coupled Receptor Assay for human Muscarinic, M4 Receptor (AID 2283274). In outline: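 Filter-based scintillation counting of radioligand bound to CHO-expressed human M4 preparations after 1 h; loss of signal fitted versus DMSO. Initial duplicate testing at 25 uM, concentration-response follow-up for actives.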

Assay [14] has as its target Muscarinic acetylcholine receptor M5 (Homo sapiens) (UniProt P08912). Put plainly: NVS_GPCR_hM5: NovaScreen (NVS) G Protein-Coupled Receptor Assay for human Muscarinic, M5 Receptor (AID 2283275). In outline:
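Chemicals passing a primary duplicate screen at 25 uM were run as singleton concentration series, maximum 50 uM. Displacement of a specific radioligand from CHO-extracted receptor was read by filter scintillation after 1 h, relative to DMSO.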

The target of assay [15] is human Opioid Receptor Delta 1 (Opiate D1), OPRD1 (gene 4985) (UniProt P41143). As to the kind of experiment: NVS_GPCR_hOpiate_D1: NovaScreen (NVS) G Protein-Coupled Receptor Assay for human Opioid Receptor Delta 1 (Opiate D1) (AID 2283280). In outline: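 Membrane preparations from CHO cells bearing the human receptor were incubated 1 h with test chemical, and bound radioligand was counted after filtration. Actives from 25 uM duplicate screening were retested in concentration-response.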
Chain of human Opioid Receptor Delta 1 (Opiate D1), OPRD1 (gene 4985) (P41143 whole entry, looked up): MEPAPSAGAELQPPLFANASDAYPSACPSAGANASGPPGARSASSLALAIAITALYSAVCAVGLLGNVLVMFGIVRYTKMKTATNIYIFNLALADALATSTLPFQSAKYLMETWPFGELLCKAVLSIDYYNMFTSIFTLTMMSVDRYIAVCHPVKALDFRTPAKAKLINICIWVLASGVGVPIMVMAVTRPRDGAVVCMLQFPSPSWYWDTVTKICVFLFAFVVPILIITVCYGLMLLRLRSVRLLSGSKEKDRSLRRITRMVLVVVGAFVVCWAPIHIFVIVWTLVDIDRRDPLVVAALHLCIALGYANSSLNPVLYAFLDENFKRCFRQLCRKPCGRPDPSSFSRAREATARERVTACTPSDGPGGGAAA

Chain of D(1A) dopamine receptor (Homo sapiens) (P21728 whole entry, looked up): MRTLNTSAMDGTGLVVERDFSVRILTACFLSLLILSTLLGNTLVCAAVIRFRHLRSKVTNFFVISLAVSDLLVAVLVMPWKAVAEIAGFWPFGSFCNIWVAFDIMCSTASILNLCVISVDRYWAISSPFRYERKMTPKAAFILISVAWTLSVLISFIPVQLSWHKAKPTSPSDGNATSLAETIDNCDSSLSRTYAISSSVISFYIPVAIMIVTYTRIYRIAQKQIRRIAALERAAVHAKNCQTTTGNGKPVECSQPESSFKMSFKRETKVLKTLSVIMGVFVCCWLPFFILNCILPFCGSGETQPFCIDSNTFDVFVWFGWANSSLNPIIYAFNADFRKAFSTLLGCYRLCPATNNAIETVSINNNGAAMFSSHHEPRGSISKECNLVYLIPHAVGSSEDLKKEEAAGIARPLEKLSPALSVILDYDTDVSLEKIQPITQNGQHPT
Chain of Muscarinic acetylcholine receptor M2 (Homo sapiens) (P08172 whole entry, looked up): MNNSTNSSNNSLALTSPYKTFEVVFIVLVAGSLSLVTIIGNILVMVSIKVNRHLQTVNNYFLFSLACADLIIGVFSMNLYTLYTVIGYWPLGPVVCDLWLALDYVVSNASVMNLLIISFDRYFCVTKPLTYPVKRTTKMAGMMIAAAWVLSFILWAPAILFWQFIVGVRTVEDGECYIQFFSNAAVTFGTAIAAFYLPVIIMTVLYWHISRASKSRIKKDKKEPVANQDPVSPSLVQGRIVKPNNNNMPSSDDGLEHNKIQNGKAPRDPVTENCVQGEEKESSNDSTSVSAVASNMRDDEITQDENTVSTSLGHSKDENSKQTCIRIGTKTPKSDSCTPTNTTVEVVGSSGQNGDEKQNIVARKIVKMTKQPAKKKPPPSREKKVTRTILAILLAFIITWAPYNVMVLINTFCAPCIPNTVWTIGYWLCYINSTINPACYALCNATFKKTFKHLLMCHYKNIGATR
Chain of human Neurokinin, NK2 Receptor, TACR2 (gene 6865) (P21452 whole entry, looked up): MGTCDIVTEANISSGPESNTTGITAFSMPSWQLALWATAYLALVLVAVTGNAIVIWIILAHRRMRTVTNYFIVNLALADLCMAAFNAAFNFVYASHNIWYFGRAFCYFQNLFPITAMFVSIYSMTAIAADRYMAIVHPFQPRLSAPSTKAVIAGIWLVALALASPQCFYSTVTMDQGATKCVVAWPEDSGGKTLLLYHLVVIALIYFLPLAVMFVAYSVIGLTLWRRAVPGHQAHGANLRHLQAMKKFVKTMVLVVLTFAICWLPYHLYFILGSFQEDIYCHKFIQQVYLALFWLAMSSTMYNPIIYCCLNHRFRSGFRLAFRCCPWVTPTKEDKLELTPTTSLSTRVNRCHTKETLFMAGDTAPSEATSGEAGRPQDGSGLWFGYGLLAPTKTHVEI
Chain of human Adrenergic, Alpha 2c Receptor (Adra2C), ADRA2C (gene 152) (P18825 whole entry, looked up): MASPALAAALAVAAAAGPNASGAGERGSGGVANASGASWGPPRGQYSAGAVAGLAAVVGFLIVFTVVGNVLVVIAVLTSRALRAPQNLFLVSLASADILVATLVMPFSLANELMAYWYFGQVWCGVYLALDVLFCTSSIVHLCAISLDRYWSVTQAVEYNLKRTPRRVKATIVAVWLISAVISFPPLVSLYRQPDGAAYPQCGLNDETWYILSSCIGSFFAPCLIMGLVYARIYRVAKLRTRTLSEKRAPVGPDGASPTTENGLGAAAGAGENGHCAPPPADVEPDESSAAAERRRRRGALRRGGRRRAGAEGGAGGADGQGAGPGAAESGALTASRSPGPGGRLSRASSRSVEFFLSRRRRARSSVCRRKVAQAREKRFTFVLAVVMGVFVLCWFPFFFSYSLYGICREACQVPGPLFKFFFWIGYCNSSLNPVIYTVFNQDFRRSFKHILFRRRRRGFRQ
Chain of Muscarinic acetylcholine receptor M5 (Homo sapiens) (P08912 whole entry, looked up): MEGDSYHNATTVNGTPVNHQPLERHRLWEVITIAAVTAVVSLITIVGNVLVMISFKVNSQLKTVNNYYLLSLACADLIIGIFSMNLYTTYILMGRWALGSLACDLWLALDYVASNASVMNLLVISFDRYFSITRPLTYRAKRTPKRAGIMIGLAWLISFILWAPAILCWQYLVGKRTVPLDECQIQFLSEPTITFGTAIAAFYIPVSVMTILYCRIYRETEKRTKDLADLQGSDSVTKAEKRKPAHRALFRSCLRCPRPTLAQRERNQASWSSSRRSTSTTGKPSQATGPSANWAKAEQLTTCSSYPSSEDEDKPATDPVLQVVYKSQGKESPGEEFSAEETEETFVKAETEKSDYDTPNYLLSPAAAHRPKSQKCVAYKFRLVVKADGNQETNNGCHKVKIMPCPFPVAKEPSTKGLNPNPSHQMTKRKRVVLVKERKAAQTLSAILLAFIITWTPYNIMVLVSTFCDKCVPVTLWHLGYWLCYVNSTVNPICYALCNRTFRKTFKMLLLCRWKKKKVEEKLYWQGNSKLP
Chain of human Adenosine A2a Receptor (AdoRA2a), ADORA2A (gene 135) (P29274 whole entry, looked up): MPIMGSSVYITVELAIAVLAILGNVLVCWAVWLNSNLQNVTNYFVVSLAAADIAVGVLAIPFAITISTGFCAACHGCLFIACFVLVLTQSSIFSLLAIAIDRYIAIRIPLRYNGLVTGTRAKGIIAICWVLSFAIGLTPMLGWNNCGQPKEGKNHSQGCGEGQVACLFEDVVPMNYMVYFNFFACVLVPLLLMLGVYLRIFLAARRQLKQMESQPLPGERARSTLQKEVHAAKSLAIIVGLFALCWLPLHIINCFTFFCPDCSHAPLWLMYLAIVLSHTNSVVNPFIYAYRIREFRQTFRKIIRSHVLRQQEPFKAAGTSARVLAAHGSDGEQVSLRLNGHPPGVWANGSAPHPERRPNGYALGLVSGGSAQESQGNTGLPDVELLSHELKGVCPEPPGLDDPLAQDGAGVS
Chain of Beta-2 adrenergic receptor (Homo sapiens) (P07550 whole entry, looked up): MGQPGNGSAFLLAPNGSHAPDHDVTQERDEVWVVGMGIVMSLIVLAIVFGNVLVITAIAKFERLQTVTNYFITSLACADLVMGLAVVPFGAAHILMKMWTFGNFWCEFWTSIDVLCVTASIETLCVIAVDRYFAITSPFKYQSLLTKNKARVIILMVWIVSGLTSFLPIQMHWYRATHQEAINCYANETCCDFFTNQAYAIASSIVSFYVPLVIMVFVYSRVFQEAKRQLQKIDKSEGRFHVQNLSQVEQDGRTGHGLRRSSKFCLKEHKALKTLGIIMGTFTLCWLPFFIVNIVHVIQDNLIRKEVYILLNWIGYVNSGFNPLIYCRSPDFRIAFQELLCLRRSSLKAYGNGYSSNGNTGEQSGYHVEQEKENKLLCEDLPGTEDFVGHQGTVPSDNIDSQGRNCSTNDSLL
Chain of human Muscarinic, M4 Receptor, CHRM4 (gene 1132) (P08173 whole entry, looked up): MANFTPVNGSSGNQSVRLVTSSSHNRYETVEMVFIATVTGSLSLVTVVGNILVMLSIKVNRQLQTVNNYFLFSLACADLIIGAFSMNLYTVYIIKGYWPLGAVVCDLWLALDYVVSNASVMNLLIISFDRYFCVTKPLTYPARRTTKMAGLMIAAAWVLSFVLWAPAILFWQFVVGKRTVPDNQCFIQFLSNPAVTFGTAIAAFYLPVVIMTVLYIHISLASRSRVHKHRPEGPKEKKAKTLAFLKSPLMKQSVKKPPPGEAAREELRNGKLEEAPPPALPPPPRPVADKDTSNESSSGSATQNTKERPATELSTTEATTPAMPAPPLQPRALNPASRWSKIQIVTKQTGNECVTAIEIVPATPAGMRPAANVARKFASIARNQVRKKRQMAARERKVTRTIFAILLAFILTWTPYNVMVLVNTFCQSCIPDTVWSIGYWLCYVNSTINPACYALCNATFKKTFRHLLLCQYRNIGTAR
Chain of human Leukotriene B4 Receptor 1 (LTB4-BLT1), LTB4R (gene 1241) (Q15722 whole entry, looked up): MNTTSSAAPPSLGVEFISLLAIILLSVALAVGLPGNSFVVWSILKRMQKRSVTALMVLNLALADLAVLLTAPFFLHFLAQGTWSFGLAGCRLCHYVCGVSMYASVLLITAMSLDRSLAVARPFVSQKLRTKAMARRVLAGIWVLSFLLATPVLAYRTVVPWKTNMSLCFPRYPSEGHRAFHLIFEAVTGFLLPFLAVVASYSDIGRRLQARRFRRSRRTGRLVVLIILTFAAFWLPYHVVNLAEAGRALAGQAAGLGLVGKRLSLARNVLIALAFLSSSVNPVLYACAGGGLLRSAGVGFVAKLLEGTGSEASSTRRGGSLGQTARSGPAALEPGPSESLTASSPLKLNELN
Chain of human Adrenergic, Beta 1 Receptor (Adrb1), ADRB1 (gene 153) (P08588 whole entry, looked up): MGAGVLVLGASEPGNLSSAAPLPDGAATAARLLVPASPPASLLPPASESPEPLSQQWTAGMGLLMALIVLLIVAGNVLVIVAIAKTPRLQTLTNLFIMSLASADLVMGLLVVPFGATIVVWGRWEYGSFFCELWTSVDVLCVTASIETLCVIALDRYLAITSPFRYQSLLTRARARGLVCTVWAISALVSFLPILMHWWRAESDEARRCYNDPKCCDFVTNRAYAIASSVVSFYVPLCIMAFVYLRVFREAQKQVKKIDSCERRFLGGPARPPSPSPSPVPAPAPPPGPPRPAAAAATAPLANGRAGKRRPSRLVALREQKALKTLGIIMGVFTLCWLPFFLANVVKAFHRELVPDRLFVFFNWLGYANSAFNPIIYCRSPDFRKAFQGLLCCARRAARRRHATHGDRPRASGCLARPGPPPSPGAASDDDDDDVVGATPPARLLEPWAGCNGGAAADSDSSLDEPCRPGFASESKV

On to `C/C=C/C(=O)C1=C(C)CCCC1(C)C`, for which the call in assay [1] was inactive.

`Cc1[nH]nc2c1N=C(c1ccccc1Cl)c1cc([N+](=O)[O-])ccc1N2`: the result in [2] was inactive.

As for `CCCCC=O`, the result in assay [3] was inactive.

The AC50 is the concentration giving half of the maximal activity seen. On to `CN(C)c1ccc(C(=C2C=CC(=[N+](C)C)C=C2)c2ccccc2)cc1`, for which the outcome in [4] was inactive. Besides, the AC50 in assay [1] was 2.97 µM (active) and 3.18 µM (active); in [5], 4.03 µM (active) and 2.32 µM (active); in assay [6] it was 5.94 µM (active) and 1.63 µM (active).

Consider `O=C1OC2(c3ccccc31)c1cc(I)c(O)c(I)c1Oc1c2cc(I)c(O)c1I`, for which the AC50 is 0.594 µM (active) in assay [1] and 1.78 µM (active) in [6].

`CCCCCCCCC(C)=O`: the call in [1] was inactive.

Take `CCCCCc1ccc(O)cc1`: in assay [6], the molecule was classed as inactive.

Take `O=C1c2ccc(O)c(O)c2C(=O)c2c(O)ccc(O)c21`: the call in assay [1] was inactive.

`O=C(CCCN1CCC(O)(c2ccc(Cl)cc2)CC1)c1ccc(F)cc1`: the call in assay [7] and in assay [6] was inactive.

Regarding `N=C(N)c1ccc(OCCCCCOc2ccc(C(=N)N)cc2)cc1`, the AC50 in [8] was 23.2 µM (active); in [9], 20.4 µM (active); in assay [2], 7.57 µM (active); in assay [10], 21.9 µM (active); in [1], 12.3 µM (active); in [13] it was 2.83 µM (active). For the same molecule, the AC50 in assay [14] was 8.19 µM (active); in assay [15] it was 8.49 µM (active). For the same molecule, the outcome in assay [11], in [12] and in [6] was inactive.

Turning to `CCCCCCCCCCCCCCCCCC[N+](C)(C)Cc1ccccc1`, the AC50 in [1] is 2.22 µM (active); in assay [5], 314 nM (active); in [6], 2.55 µM (active).

Turning to `CC(C)(C)c1ccc(O)c(O)c1`, the results for the half-maximal activity concentration (AC50) in assay [1] and in [6] were 25 µM (active) and 16 µM (active), respectively. In addition, the molecule was classed as inactive in assay [6].
